Results on 14 compounds are retold here after PubChem BioAssay (NCATS).

Records with an inconclusive call do not appear. Active and inactive are the calls of the source. The call rests on the fitted dose curve; in most records, active means well fitted inhibition curve with a large enough effect; inconclusive means small, poorly fitted or top-dose-only effect; inactive means flat fitted curve, though single readings scatter.

Common to all, as to assay: qHTS profiling for inhibitors of Plasmodium falciparum proliferation (AID 504749); further: nearly all actives have a fitted effect of over 60% in size
Common to all, as to details: P. falciparum in erythrocytes, SYBR Green DNA, 72 h; series mostly up to 28.7 µM
(In general: qHTS replaces the single test concentration by a dilution series.)

Assay [1] deals with CP335. A digest of the protocol:
(§1)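 Fluorescence of SYBR Green-bound parasite DNA, read at 485/535 nm, served as the growth measure. Infected erythrocytes were cultured with compound 72 h; artemisinin (0.29 uM) and DMSO wells defined the normalization range.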

Assay [2] relates to DFO2036. A digest of the protocol:
as §1

Assay [3] relates to DIV14. An outline of the steps:
as §1

The test system of assay [4] is DIV17. An outline of the steps:
as §1

The test system of assay [5] is DIV30. A digest of the protocol:
as §1

The test system of assay [6] is Dd2. An outline of the steps:
as §1

The test system of assay [7] is ECU. A digest of the protocol:
as §1

For assay [8], the system named is FAB9. An outline of the steps: as §1
Assay [9] has as its system GB4. A digest of the protocol:
as §1

The test system of assay [10] is HB3. A digest of the protocol:
as §1

Assay [11] has as its system ICS. A digest of the protocol: as §1
In assay [12] the test system is JCK. An outline of the steps:
as §1

Assay [13] relates to N140. An outline of the steps: as §1
The test system of assay [14] is P93_24. An outline of the steps: as §1
Assay [15] relates to P94_40. An outline of the steps:
as §1

The test system of assay [16] is PAD. A digest of the protocol:
as §1

Assay [17] has as its system PC15. An outline of the steps: as §1
For assay [18], the system named is PC26. A digest of the protocol:
as §1

Assay [19] has as its system PC49. An outline of the steps: as §1
Assay [20] relates to SC27B. An outline of the steps: as §1
Potency means the concentration at half of the fitted maximal effect.

For the compound `CCCC1CCCCN1` (stereo not drawn), the Potency result in assay [1], in assay [2], in assay [3], in [4], in assay [5] and in [6] was “inactive” throughout. In addition, the Potency result in assay [7], in assay [8], in assay [9], in assay [10], in [11] and in assay [12] was “inactive” in each case. The Potency entry in [13], in assay [14], in assay [15], in [16], in [17] and in [18] was “inactive” in each case. Further, the Potency entry in assay [19] and in [20] was “inactive” each time.

As for `CN1C(=S)CN=C(c2ccccc2)c2cc(Cl)ccc21`, the Potency entry in assay [1], in assay [2], in [3], in [4], in [5] and in [6] was “inactive” in each case. The Potency result in assay [7], in [8], in assay [9], in [10], in assay [11] and in [12] was “inactive” each time. Besides, the Potency entry in assay [13], in assay [14], in assay [15], in assay [16], in [17] and in [18] was “inactive” in each case. In addition, the Potency entry in assay [19] and in assay [20] was “inactive” in each case.

Take `CC[N+]1(C)CCCC(OC(=O)C(O)(c2ccccc2)c2ccccc2)C1` (stereo not drawn): the Potency result in assay [1], in assay [2], in assay [3], in assay [4], in assay [5] and in [6] was “inactive” each time. Further, the Potency result in [7], in [8], in assay [9], in assay [10], in assay [11] and in assay [12] was “inactive” throughout. Also, the Potency entry in [13], in [14], in assay [15], in [16], in assay [17] and in assay [18] was “inactive” in each case. Further, the Potency result in assay [19] and in assay [20] was “inactive” in each case.

For `CC(=O)[C@H]1CC[C@H]2[C@@H]3CC[C@H]4C[C@H](O)CC[C@]4(C)[C@H]3C(=O)C[C@]12C`, the Potency entry in [1], in assay [2], in assay [3], in assay [4], in assay [5] and in assay [6] was “inactive” throughout. The Potency entry in assay [7], in [8], in assay [9], in assay [10], in assay [11] and in assay [12] was “inactive” each time. Further, the Potency entry in [13], in assay [14], in [15], in assay [16], in [17] and in [18] was “inactive” throughout. Also, the Potency result in assay [19] and in assay [20] was “inactive” throughout.

Consider `Cn1c(CCCC(=O)O)nc2cc(N(CCCl)CCCl)ccc21`, for which the Potency result in assay [1], in assay [2], in [3], in assay [4], in assay [5] and in assay [6] was “inactive” in each case. For the same compound, the Potency result in [7], in assay [8], in [9], in assay [10], in [12] and in [13] was “inactive” throughout. Also, the Potency entry in assay [14], in assay [15], in assay [16], in assay [17], in [18] and in assay [19] was “inactive” each time. The Potency result in assay [20] is “inactive”.

As for `CCC(C(N)=O)N1CCCC1=O` (stereo not drawn), the Potency entry in [1], in assay [2], in assay [3], in assay [4], in assay [5] and in [6] was “inactive” each time. Further, the Potency entry in assay [7], in [8], in assay [9], in assay [10], in assay [11] and in [12] was “inactive” in each case. Moreover, the Potency entry in [13], in assay [14], in [15], in assay [16], in assay [17] and in assay [18] was “inactive” each time. Further, the Potency entry in [19] and in assay [20] was “inactive” throughout.

Regarding `NP(N)(=O)NC(=O)c1ccc(F)cc1`, the Potency entry in assay [1], in [2], in assay [3], in assay [4], in assay [5] and in assay [6] was “inactive” in each case. Further, the Potency entry in [7], in [8], in assay [9], in [10], in assay [11] and in assay [12] was “inactive” throughout. The Potency entry in assay [13], in [14], in assay [15], in [16], in assay [17] and in assay [18] was “inactive” in each case. The Potency result in [19] and in assay [20] was “inactive” throughout.

Turning to `CC(C)CC(N(C)C)C1(c2ccc(Cl)cc2)CCC1` (stereo not drawn), the Potency entry in assay [1], in assay [2], in [3], in assay [4], in assay [5] and in assay [6] was “inactive” each time. Besides, the Potency entry in [7], in assay [8], in assay [9], in [10], in assay [11] and in assay [12] was “inactive” each time. For the same compound, the Potency result in [13], in assay [14], in assay [15], in [16], in assay [17] and in assay [18] was “inactive” in each case. For the same compound, the Potency result in assay [19] and in assay [20] was “inactive” each time.

As for `Clc1ccc(COC(Cn2ccnc2)c2ccc(Cl)cc2Cl)cc1` (stereo not drawn), the Potency in assay [1] was 4.26 µM (active); in [2] it was 2.51 µM (active); in assay [3] it was 1.9 µM (active); in assay [4], 1.51 µM (active); in assay [5], 1.69 µM (active); in assay [6], 2.82 µM (active). Moreover, the Potency in assay [7] is 0.794 µM (active); in assay [8] it was 11.2 µM (active); in assay [9], 1.69 µM (active); in assay [10], 3.98 µM (active); in assay [11], 0.631 µM (active); in assay [12] it was 8.91 µM (active). Moreover, the Potency in assay [13] is 1.58 µM (active); in assay [14], 1.12 µM (active); in assay [15], 2 µM (active); in [16] it was 2.51 µM (active); in [17], 2.82 µM (active); in assay [18], 1.9 µM (active). Also, the Potency is 8.91 µM (active) in assay [19] and 2.51 µM (active) in assay [20].

Regarding `O=C1NCN(c2ccccc2)C12CCN(CC1COc3ccccc3O1)CC2` (stereo not drawn), the Potency entry in assay [1], in assay [2], in assay [3], in assay [5], in [6] and in assay [7] was “inactive” throughout. The Potency result in assay [8], in [9], in assay [10], in assay [12], in assay [13] and in [14] was “inactive” each time. Besides, the Potency entry in [15], in [17], in [18], in assay [19] and in [20] was “inactive” throughout. The Potency in [11] was 8.91 µM (active).

As to `COc1ccc(C(CN(C)C)C2(O)CCCCC2)cc1` (stereo not drawn), the Potency result in [2], in assay [3], in [5], in assay [7], in assay [8] and in assay [10] was “inactive” in each case. Also, the Potency result in assay [11], in assay [12], in assay [14], in [15], in assay [16] and in assay [17] was “inactive” in each case. Besides, the Potency result in [19] and in assay [20] was “inactive” throughout.

With `c1ccc2c(c1)OCC(C1=NCCN1)O2` (stereo not drawn), the Potency entry in [2], in assay [5], in [6], in assay [7], in [8] and in assay [10] was “inactive” throughout. Also, the Potency result in assay [12], in [13], in assay [14], in assay [15], in assay [16] and in [17] was “inactive” throughout. The Potency entry in [18] and in assay [20] was “inactive” in each case.

Turning to `Oc1ccc(Cl)cc1Cc1ccccc1`, the Potency in [3] was 7.57 µM (active); in assay [4] it was 7.57 µM (active); in assay [5], 10.7 µM (active); in assay [6], 10 µM (active); in [7], 11.2 µM (active); in assay [9], 8.49 µM (active). Also, the Potency was 12.6 µM (active) in [10]; 2 µM (active) in assay [11]; 7.94 µM (active) in assay [13]; 12.6 µM (active) in assay [15]; 11.2 µM (active) in assay [16]; 15.1 µM (active) in [18]. The Potency in assay [20] is 10 µM (active). In addition, the Potency entry in assay [8] is “inactive”.

Take `CCN(C(C)=O)c1cccc(-c2ccnc3c(C#N)cnn23)c1`: the Potency result in [1], in assay [2], in assay [4], in assay [5], in assay [6] and in [7] was “inactive” in each case. In addition, the Potency result in assay [8], in [9], in assay [10], in assay [11], in assay [12] and in [13] was “inactive” throughout. Moreover, the Potency entry in assay [14], in assay [15], in assay [16], in assay [17], in [18] and in assay [19] was “inactive” in each case. Further, the Potency result in assay [20] was “inactive”.
